Data: the supplement of paper PMC11732987, “Enantioselective OTUD7B fragment discovery through chemoproteomics screening and high-throughput optimisation” (Communications Chemistry, 2025)

How the values were obtained:
Assay in all cases: log2 ratio of Biotin-Ahx-Ub-VS probe labelling (fragment/DMSO); higher = less target engagement (more negative = stronger competition), active = hit call of the paper (q ≤ 0.05, log2 ratio ≤ -1)
Conditions in all cases: compound concentration: 200 uM; treatment time: 3 h
[1] = molecular target: USP34 (UniProt Q70CQ2)
USP34, sequence (Q70CQ2 whole entry, the tested form may be a part): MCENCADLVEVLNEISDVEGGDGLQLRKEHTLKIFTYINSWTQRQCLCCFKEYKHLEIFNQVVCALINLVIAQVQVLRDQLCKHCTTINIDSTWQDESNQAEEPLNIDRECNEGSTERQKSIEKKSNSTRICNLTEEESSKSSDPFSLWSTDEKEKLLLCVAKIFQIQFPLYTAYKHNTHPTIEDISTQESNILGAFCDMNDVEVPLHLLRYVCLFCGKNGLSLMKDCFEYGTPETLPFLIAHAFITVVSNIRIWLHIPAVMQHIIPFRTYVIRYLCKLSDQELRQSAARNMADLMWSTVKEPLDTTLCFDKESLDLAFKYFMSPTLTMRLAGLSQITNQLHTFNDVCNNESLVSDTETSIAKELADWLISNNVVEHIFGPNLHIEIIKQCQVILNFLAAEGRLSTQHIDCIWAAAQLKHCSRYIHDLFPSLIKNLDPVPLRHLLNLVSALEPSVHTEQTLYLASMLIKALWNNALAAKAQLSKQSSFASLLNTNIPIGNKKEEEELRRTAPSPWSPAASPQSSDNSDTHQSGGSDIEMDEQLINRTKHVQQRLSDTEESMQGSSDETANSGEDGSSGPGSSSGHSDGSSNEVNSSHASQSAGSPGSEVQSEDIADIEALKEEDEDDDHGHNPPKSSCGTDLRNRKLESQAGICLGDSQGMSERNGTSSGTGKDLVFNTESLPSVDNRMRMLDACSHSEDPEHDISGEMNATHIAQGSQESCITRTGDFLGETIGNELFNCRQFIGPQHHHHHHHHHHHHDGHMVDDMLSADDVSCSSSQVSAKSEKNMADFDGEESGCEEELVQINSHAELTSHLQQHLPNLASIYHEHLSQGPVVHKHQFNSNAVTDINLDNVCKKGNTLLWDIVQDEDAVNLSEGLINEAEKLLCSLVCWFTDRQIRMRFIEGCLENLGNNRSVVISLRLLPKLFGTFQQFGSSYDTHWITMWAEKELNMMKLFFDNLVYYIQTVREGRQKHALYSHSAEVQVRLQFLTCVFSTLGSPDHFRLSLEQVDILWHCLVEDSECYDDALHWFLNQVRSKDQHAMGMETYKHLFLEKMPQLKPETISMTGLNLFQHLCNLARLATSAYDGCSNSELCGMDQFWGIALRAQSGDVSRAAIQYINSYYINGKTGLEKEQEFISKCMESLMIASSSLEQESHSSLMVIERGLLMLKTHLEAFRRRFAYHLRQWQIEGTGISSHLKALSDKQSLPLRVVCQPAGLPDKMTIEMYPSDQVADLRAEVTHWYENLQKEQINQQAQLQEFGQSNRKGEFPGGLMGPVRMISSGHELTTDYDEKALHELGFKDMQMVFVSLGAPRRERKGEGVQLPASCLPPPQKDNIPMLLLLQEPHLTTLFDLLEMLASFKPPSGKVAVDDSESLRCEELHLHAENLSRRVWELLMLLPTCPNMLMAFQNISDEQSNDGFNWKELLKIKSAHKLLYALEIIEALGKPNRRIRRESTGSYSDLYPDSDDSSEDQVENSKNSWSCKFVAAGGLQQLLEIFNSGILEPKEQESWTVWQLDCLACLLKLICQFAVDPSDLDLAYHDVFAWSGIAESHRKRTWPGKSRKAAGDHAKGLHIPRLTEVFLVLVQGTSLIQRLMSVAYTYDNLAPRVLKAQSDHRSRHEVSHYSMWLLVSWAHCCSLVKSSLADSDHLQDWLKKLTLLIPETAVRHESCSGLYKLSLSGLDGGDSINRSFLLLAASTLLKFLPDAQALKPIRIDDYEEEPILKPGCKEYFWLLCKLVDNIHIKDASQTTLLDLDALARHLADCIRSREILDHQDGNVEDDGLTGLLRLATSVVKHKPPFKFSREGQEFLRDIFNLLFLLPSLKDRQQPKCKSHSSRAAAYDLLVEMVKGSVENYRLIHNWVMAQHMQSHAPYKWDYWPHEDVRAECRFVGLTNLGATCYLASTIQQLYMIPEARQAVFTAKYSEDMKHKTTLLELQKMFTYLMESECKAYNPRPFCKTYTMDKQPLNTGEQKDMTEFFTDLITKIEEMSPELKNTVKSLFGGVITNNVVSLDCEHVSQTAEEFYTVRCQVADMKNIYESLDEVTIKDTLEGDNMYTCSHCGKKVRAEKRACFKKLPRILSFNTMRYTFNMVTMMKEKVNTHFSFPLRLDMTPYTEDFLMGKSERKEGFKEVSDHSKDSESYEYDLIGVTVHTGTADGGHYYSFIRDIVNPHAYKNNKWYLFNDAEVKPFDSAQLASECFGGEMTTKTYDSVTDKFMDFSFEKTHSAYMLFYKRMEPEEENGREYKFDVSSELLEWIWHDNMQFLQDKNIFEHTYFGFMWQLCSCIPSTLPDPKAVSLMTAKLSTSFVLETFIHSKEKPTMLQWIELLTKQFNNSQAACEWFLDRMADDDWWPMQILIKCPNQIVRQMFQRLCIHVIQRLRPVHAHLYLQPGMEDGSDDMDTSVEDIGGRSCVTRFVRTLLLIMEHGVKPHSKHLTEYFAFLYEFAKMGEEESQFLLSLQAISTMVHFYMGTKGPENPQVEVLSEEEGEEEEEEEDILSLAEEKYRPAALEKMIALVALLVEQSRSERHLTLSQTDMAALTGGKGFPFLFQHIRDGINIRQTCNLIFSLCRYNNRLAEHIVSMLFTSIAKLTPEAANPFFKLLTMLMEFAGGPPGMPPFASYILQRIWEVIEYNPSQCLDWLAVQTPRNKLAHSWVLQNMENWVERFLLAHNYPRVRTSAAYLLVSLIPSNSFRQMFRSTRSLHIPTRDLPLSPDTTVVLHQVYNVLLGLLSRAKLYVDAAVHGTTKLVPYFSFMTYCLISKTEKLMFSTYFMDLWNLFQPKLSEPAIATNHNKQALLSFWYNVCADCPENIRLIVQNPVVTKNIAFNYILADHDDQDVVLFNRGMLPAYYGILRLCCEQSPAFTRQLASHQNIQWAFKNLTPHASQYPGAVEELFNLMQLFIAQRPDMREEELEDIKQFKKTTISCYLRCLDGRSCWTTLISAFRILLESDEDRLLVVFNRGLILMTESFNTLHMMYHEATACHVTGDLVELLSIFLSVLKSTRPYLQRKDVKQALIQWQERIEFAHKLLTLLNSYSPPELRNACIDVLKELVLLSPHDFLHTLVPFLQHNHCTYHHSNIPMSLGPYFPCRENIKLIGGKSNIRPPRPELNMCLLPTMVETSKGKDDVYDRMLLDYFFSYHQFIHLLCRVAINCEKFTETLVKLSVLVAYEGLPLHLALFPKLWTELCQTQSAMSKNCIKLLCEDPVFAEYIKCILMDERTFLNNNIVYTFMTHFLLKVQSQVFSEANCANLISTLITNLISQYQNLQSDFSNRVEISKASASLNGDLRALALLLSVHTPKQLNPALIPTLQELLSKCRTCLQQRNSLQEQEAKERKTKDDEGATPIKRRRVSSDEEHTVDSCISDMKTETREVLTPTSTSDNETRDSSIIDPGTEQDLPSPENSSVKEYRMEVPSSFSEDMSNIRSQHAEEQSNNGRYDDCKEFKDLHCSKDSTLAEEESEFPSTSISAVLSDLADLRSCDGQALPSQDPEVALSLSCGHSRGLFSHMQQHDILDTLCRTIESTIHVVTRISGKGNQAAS
Summary of the method: (§1)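 Triplicate samples of HEK293T lysate, 495 µg each, received fragment at 200 µM or vehicle for 3 h, followed by Biotin-Ahx-Ub-VS (0.5 µM final) for 1 h. After NeutrAvidin enrichment of labelled DUBs and LysC/trypsin digestion, peptides were run by diaPASEF LC-MS/MS. The values are average log2 fragment/vehicle ratios from global-median-normalised Spectronaut label-free quantities, tested by unpaired t-test on proteins having ≥2 unique peptides.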

[2] = molecular target: T1, USP36 (UniProt Q9P275)
T1 sequence (whole entry): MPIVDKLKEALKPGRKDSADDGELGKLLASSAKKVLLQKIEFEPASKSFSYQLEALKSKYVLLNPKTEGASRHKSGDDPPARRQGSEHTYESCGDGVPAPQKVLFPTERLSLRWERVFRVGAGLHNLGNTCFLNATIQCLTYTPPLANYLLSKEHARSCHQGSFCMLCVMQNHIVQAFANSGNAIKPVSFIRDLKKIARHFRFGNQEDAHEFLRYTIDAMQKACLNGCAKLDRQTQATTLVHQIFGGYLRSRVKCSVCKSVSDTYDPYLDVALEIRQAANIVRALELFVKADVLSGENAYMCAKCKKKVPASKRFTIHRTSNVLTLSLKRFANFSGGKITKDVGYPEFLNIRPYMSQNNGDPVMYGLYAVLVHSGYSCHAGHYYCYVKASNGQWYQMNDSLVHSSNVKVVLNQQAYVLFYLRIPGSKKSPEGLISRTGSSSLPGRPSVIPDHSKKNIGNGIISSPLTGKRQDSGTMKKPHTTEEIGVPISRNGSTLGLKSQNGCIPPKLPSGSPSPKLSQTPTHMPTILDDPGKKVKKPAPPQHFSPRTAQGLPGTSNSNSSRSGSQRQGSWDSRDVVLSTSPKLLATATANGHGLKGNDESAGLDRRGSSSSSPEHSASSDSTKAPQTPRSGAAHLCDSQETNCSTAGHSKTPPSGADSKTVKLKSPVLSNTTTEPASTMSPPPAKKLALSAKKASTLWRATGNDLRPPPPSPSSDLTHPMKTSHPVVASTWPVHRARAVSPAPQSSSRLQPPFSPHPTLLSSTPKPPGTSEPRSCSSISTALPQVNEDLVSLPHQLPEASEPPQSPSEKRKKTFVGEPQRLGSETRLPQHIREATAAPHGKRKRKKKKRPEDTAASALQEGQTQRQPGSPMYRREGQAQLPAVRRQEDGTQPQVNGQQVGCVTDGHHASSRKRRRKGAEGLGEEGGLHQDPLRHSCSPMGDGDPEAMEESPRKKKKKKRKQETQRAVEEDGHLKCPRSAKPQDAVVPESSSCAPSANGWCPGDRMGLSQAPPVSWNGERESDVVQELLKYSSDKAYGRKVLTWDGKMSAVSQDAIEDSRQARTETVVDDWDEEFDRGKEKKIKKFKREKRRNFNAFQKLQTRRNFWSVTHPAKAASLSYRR
Summary of the method: as §1

[3] = molecular target: T2, USP38 (UniProt Q8NB14)
T2 sequence (whole entry): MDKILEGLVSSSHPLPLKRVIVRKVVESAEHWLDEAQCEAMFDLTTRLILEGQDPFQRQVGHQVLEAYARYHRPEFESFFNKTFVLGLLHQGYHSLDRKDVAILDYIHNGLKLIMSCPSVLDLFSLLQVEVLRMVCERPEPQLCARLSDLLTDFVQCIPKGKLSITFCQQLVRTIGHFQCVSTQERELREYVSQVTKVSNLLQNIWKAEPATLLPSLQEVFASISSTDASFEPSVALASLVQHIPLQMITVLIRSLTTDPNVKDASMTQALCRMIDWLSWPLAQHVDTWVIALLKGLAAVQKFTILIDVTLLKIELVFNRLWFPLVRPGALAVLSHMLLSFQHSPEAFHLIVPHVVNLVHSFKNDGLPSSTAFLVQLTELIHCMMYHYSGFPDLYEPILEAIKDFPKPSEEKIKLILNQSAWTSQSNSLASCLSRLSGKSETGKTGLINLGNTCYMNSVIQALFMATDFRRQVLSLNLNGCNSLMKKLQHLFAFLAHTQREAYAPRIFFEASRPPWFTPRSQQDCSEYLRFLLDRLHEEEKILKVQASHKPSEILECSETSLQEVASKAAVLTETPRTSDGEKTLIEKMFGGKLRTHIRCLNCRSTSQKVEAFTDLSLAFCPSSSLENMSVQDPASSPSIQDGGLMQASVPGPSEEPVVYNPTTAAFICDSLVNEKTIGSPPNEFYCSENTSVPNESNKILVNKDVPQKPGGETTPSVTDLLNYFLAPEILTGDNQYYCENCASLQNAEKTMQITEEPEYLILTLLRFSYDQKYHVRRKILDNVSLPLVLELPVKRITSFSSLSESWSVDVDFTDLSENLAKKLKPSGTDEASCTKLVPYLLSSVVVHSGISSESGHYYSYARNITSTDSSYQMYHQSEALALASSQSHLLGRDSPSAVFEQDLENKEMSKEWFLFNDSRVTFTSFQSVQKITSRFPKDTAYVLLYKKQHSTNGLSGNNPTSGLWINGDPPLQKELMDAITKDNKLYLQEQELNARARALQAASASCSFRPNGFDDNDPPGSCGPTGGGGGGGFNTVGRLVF
Summary of the method: as §1

[4] = molecular target: T3, USP39 (UniProt Q53GS9)
T3 sequence (whole entry): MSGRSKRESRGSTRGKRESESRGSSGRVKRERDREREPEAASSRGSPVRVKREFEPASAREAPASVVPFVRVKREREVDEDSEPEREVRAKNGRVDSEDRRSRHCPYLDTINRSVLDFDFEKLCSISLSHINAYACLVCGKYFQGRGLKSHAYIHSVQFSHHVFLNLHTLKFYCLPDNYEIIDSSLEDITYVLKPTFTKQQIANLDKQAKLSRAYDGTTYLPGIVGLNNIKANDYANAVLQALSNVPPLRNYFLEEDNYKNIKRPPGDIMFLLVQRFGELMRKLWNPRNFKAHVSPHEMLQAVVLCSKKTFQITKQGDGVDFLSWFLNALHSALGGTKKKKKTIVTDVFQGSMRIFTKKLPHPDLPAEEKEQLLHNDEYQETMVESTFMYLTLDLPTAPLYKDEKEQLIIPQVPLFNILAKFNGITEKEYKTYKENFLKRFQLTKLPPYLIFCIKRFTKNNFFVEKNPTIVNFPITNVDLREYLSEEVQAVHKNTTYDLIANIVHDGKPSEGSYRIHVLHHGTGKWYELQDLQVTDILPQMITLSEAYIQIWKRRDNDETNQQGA
Summary of the method: as §1

[5] = molecular target: T4, USP4 (UniProt Q13107)
T4 sequence (whole entry): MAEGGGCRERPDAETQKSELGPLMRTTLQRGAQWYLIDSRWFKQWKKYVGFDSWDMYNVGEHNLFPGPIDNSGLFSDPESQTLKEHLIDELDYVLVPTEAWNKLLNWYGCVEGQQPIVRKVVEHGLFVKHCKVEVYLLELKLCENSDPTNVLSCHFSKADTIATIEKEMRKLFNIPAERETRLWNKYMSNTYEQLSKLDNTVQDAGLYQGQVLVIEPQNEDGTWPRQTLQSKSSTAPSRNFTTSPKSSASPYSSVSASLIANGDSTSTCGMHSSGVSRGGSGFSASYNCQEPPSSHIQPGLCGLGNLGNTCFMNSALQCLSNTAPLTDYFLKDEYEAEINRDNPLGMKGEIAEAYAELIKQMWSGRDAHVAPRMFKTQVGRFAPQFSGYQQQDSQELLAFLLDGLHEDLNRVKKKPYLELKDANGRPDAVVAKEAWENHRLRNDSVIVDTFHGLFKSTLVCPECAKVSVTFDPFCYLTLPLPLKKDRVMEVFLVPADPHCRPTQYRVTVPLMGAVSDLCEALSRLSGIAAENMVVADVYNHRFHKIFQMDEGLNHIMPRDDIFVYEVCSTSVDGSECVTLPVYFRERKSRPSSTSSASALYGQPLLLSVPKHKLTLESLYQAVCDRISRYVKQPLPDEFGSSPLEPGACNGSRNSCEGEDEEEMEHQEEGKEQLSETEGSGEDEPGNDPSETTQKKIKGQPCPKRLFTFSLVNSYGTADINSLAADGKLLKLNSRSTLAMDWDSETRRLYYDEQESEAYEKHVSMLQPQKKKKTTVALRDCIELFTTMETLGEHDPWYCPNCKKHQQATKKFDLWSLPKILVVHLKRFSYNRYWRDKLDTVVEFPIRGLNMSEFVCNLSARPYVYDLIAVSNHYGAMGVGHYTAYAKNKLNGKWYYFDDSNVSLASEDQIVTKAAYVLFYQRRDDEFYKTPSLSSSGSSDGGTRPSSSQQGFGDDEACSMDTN
Summary of the method: as §1

Measured: log2 ratio of Biotin-Ahx-Ub-VS probe labelling

CCN(C(=O)CCl)C1CCS(=O)(=O)C1 (stereo not given)
inactive: [1] -0.11 | [2] -0.152 | [3] -0.0197 | [4] -0.0969 | [5] 0.159
